The source of these data is PubChem BioAssay AID2447 (National Center for Advancing Translational Sciences (NCATS), 2010).

The other results are listed elsewhere or left out. Records with an inconclusive call do not appear. The source made the active and inactive calls. Calls come from the whole dose curve.

A short description of the test: Cell Viability Secondary Assay for Inhibitors of the Interaction of Thyroid Hormone Receptor and Steroid Receptor Coregulator 2. Particulars: HepG2 viability, ATP luminescence (CellTiter-Glo), 72 h. The text has this: NIH Molecular Libraries Probe Production Network [MLPCN] NIH Chemical Genomics Center [NCGC] MLPCN Grant: DK058080 Assay Provider: R. Kip Guy, St. Jude Children's Research Hospital NCGC Assay Overview: Thyroid receptor (TR) regulates many homeostatic processes including basal metabolism, cardiovascular function, body weight, and lipid trafficking. TR modulators are potential therapeutics for obesity and hyperlipidemias but current thyroid analogs have undesirable side effects, particularly cardiac stimulation. This secondary assay characterized compounds identified in the qHTS for Inhibitors of the Interaction of Thyroid Hormone Receptor and Steroid Receptor Coregulator 2 (PubChem AID 1485). The effect of compounds on the viability of HepG2 cells was assessed by measuring ATP levels.
NCGC Assay Protocol Summary: HepG2 cells were grown to 80% confluence, collected, and cells were dispensed at 500 cells/25 ul/well into 384 well plates (Costar 3712). Following transfer of 100 nL compound (ranging from 2.5 nM to 50 uM), cells were incubated for 72 hours at 37 C and 5% CO2. Following this incubation, plates were equilibrated at ambient temperature for 30 min, 25 ul of CellTiter-Glo (Promega) was added and luminescence was detected by an EnVision (PerkinElmer) reader.
For the compound `CS(=O)(=O)c1ccc(C(=O)OCC(=O)N2CCC(c3ccccc3)CC2)cc1[N+](=O)[O-]`, the Potency was 8.9 µM (active).

For the compound `O=C(COC(=O)c1cccc([N+](=O)[O-])c1)NC1C2CC3CC(C2)CC1C3` (stereo not drawn), the compound was classed as inactive.

In the case of `CS(=O)(=O)c1ccc(C(=O)OCC(=O)N2CCNc3ccccc32)cc1[N+](=O)[O-]`, the Potency is 18 µM (active).
